Test [1] has as its target Cytochrome P450 2D6 (Homo sapiens) (UniProt P10635). Briefly: Cytochrome P450 family 2 subfamily D member 6 (CYP2D6) small molecule antagonists: luciferase biochemical (cell-free) qHTS assay (AID 1645840; active = well fitted curve in the direction sought with a large enough effect in the repeat runs; an effect the other way counts as inactive or inconclusive; note: nearly all actives have a fitted effect of over 55% in size; note: potency is the fitted concentration of half-maximal effect). In short, it runs like this: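 P450-Glo luminescent screen: recombinant CYP2D6 enzyme–proluciferin substrate mix preincubated with compound 10 min at room temperature, then NADPH regeneration added for 1 h at room temperature. Detection reagent added for 20 min; luciferin light read as relative luminescence units.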
(In general: Quantitative high-throughput screening tests each substance at several concentrations.)

The target in test [2] is Cytochrome P450 2C9 (Homo sapiens) (UniProt P11712). The test can be described thus: Cytochrome P450 family 2 subfamily C member 9 (CYP2C9) small molecule antagonists: luciferase biochemical (cell-free) qHTS assay (AID 1645842; active = well fitted curve in the direction sought with a large enough effect in the repeat runs; an effect the other way counts as inactive or inconclusive; note: potency is the fitted concentration of half-maximal effect; nearly all actives have a fitted effect of over 55% in size). In a few lines: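 Luminescence, after 20 min with luciferin detection reagent, reflected CYP2C9 turnover during a 1 h NADPH-driven reaction at 37C. Enzyme-substrate mix contained 0.4% bovine serum albumin and was preincubated with compound 10 min at room temperature.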
Sequence of Cytochrome P450 2C9 (Homo sapiens) (P11712 whole entry, looked up): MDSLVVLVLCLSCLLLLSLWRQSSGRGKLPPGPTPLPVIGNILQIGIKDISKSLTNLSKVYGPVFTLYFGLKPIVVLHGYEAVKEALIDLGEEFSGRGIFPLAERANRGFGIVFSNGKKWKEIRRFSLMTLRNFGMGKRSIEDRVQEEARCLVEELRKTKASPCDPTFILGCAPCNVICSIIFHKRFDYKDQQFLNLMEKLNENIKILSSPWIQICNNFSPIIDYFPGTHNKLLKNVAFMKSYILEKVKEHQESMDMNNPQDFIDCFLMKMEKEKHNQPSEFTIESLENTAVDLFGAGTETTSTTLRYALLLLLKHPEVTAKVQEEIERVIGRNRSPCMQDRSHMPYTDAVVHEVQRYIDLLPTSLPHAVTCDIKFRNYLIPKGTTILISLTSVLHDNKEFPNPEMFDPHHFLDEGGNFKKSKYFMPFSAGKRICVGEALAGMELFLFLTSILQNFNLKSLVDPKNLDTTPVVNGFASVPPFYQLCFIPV

In test [3] the target is N-terminal Xaa-Pro-Lys N-methyltransferase 1 (Homo sapiens) (UniProt Q9BV86). The test can be described thus: Confirmatory qHTS for Inhibitors of N-terminal methyltransferase 1 (NTMT1): MTaseGlo Assay (AID 1645874). Note: nearly all actives have a fitted effect of over 65% in size. Note: potency is the fitted concentration of half-maximal effect. In short, it runs like this:
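Preincubation of NTMT1 (125 nM) plus SAM (100 uM) with test compounds lasted 15 min; methylation of 1 uM SPKRIA then proceeded 30 min in the dark at room temperature. Luciferase signal reported SAH produced.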

The nature of test [4]: Primary qHTS for small molecule stabilizers of the endoplasmic reticulum resident proteome: Secreted ER Calcium Modulated Protein (SERCaMP) assay (AID 1508630). In a few lines:
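GLuc-SERCaMP-expressing SH-SY5Y cells, pretreated 16 h with compound, are challenged with thapsigargin to empty ER calcium stores; after 4 h, coelenterazine is added directly to the medium and luminescence is imaged.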

A short description of test [5]: Primary qHTS for inhibitors of nuclear receptor binding SET domain protein 2 (NSD2) in an isogenic RCH-ACV NSD2 p.E1099K mutant (9B) (AID 1645876). Note: nearly all actives have a fitted effect of over 70% in size. Note: potency is the fitted concentration of half-maximal effect.
A short description of test [6]: Primary qHTS for inhibitors of nuclear receptor binding SET domain protein 2 (NSD2) in an RCH-ACV wild type WT cells (2C) (AID 1645877). Note: nearly all actives have a fitted effect of over 70% in size. Note: potency is the fitted concentration of half-maximal effect.

Where “and” joins values, the source holds several entries; their conditions need not be identical. Equal entries are not always repeated. Results filed as inconclusive are left out. Calls of active or inactive are those of the source. Unless noted, calls come from the whole dose curve; as a rule, active = well fitted curve in the direction sought with a large enough effect; inconclusive = small, poorly fitted or top-dose-only effect, or another doubt; inactive = no such curve, though single readings can be large; an effect the other way counts as inactive or inconclusive. Where a SMILES comes first, the peptide text is derived from it. Bridges are numbered along the chain shown (N, C = ends). [ ]: non-standard residue; d: D form. The star is where a group is joined. X1 = CCC(C)C(N)C1=NC(C(=O)*)CS1; dOrn = NCCC[C@@H](N)C(=O)O

Sequence of Cytochrome P450 2D6 (Homo sapiens) (P10635 whole entry, looked up): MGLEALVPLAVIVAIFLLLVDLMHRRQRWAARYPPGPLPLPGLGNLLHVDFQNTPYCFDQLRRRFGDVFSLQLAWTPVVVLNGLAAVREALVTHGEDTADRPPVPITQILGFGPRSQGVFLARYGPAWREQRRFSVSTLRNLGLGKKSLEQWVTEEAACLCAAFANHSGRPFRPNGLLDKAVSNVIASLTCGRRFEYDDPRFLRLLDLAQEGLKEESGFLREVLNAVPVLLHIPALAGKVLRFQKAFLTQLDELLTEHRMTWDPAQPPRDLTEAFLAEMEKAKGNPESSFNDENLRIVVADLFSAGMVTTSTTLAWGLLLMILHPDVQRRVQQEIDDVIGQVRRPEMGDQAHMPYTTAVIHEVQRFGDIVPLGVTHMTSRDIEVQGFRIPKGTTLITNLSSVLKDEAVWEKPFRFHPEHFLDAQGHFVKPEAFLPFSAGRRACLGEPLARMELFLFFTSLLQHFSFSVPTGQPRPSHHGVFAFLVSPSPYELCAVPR
Sequence of N-terminal Xaa-Pro-Lys N-methyltransferase 1 (Homo sapiens) (Q9BV86 whole entry, looked up): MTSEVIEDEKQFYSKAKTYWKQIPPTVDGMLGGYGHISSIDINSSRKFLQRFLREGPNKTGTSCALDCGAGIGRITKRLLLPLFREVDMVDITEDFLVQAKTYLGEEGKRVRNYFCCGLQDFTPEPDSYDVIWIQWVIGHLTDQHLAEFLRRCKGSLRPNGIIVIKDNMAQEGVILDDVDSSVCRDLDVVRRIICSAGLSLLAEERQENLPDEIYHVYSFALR

Turning to `CC[C@@H](c1ccc(F)c(F)c1)n1c(C(=O)OC)c(-c2ccno2)[nH]c1=S`, the Potency entry in test [1] and in test [3] was “inactive” throughout. Further, the Potency in test [2] was 0.756 µM (active).
As for `CN1Cc2c(N)cccc2C(c2ccccc2)C1` (stereo unspecified), in test [4], the outcome was inactive. Moreover, the Potency in test [1] is 7.76 µM (active). Moreover, the Potency result in test [5] and in test [6] was “inactive” in each case.
Turning to `Cc1onc(-c2ccccc2)c1C(=O)N[C@@H]1C(=O)N2[C@@H]1SC(C)(C)[C@@H]2C(=O)O`, the Potency entry in test [1], in test [5] and in test [6] was “inactive” in each case.
Turning to `O=C(c1ccc(C#Cc2cccc(F)c2)cn1)N1CC2CC2C1` (stereo unspecified), in test [1], the Potency is 16.9 µM (active). Moreover, the Potency entry in test [5] and in test [6] was “inactive” each time.
With `CCn1nnnc1NCc1ccc(C(C)C)cc1`, the Potency entry in test [1], in test [5] and in test [6] was “inactive” in each case.
On to `Clc1ccc(CN[C@H]2CCN(c3ncc(Br)cn3)C2)c(Cl)c1`, for which the Potency is 0.674 µM (active) in test [1] and 8.49 µM (active) in test [2]. Moreover, the Potency entry in test [6] was “inactive”.
With `CCC(=O)N[C@@H]1Cc2ccccc2[C@H](c2ccccc2)C1`, in test [1], the Potency was 9.52 µM (active). Moreover, the Potency result in test [5] and in test [6] was “inactive” in each case.
Take `CC(=O)c1cnc2ccc(-c3cc(Cl)c(O)c(Cl)c3)nc2c1NC1CCC(CN(C)C)CC1` (stereo unspecified): the Potency result in test [1] was “inactive”. Also, the Potency in test [5] is 30.3 nM (active) and 3.7 nM (active); in test [6], 38.2 nM (active) and 3.7 nM (active).
As to `CNC(=O)Nc1ccc(OC)c(NC(=O)NC(=O)c2cc(F)c(F)cc2Cl)c1`, the Potency entry in test [1], in test [5] and in test [6] was “inactive” throughout.
Consider `CCOC(=O)Nc1nc2ccccc2[nH]1`, for which, in test [1], the Potency was 3.79 µM (active). For the same compound, the Potency entry in test [5] was “inactive”.
In the case of `CCCCN(CCCC)C(=O)CN1C[C@H](c2ccc3c(c2)OCO3)[C@@H](C(=O)O)[C@@H]1c1ccc(OC)cc1`, the Potency was 19 µM (active) in test [1] and 21.3 µM (active) in test [2]. Moreover, the Potency entry in test [5] and in test [6] was “inactive” in each case.
`COCC(=O)N1CCc2cc(-c3csc(NC(=O)c4cc(OC)cc(OC)c4)n3)ccc21`: the Potency entry in test [1], in test [5] and in test [6] was “inactive” in each case.
On to `CC(=O)NCCCCn1c2c(c3ccccc31)C(=O)NCC2`, for which the Potency entry in test [1] and in test [5] was “inactive” each time.
As to `Cc1cc(C)cc(NC(=O)Cc2ccc(OC(C)(C)C(=O)O)cc2)c1`, the Potency result in test [1], in test [5] and in test [6] was “inactive” throughout.
`Cc1ccc(C(=O)Nc2ccc(Oc3cc4cnn(C)c4cc3-c3cn[nH]c3)c(F)c2)c(=O)n1-c1ccc(F)cc1`: the Potency entry in test [1] was “inactive”. In addition, the Potency in test [5] was 2.9 µM (active) and 5.9 µM (active); in test [6], 2.9 µM (active) and 3.72 µM (active).
Take `Cc1ccc2c(c1)C=Cc1cc(C)ccc1C2c1cn(Cc2ccc(C(=O)Nc3nn[nH]n3)o2)c(=O)[nH]c1=S`: the Potency result in test [1], in test [5] and in test [6] was “inactive” each time.
`Cc1cc(Nc2ncc(Cl)c(Nc3ccccc3S(=O)(=O)C(C)C)n2)c(OC(C)C)cc1C1CCNCC1`: the Potency in test [1] was 16.9 µM (active); in test [5] it was 3.25 µM (active) and 5.25 µM (active); in test [6] it was 2.9 µM (active) and 3.72 µM (active).
For the compound `CCS(=O)(=O)N1CCC([C@@H](C)n2c(C)c(C(=O)NCc3c(OC)cc(C)[nH]c3=O)c3ccccc32)CC1`, the Potency entry in test [1], in test [5] and in test [6] was “inactive” in each case.
`CCC(C)C(N)C1=NC(C(=O)N[C@@H](CC(C)C)C(=O)N[C@H](CCC(=O)O)C(=O)N[C@H](C(=O)N[C@H]2CCCCNC(=O)[C@H](CC(N)=O)NC(=O)[C@@H](CC(=O)O)NC(=O)[C@H](Cc3cnc[nH]3)NC(=O)[C@@H](Cc3ccccc3)NC(=O)[C@H]([C@@H](C)CC)NC(=O)[C@@H](CCCN)NC2=O)[C@@H](C)CC)CS1` (stereo partly specified) (X1-L[dE]IK[dOrn]I[dF]H[dD]N; lactam 4-C): the Potency result in test [1], in test [5] and in test [6] was “inactive” each time. The Potency in test [3] is 2.94 µM (active).
On to `Nc1nc(CC(=O)Nc2ccc(CCNCC(O)c3ccccc3)cc2)cs1` (stereo unspecified), for which, in test [1], the Potency was 0.477 µM (active). In addition, the Potency result in test [5] and in test [6] was “inactive” each time.
With `O=S(=O)(NC1CCNCC1)c1cc(S(=O)(=O)c2ccccc2)ccc1C(F)(F)F`, the Potency entry in test [1], in test [5] and in test [6] was “inactive” each time.
Take `OC[C@H]1O[C@@H](n2cnc3c2NC=NC[C@H]3O)C[C@@H]1O`: the Potency entry in test [1], in test [5] and in test [6] was “inactive” in each case.
Take `COc1ccc([C@@H]2N[C@H](C(=O)O)Cc3c2[nH]c2ccccc32)cc1CN1CCN(c2ccccc2F)CC1`: the Potency in test [1] is 13.5 µM (active). Also, the Potency entry in test [5] and in test [6] was “inactive” in each case.
Regarding `COC(=O)[C@H](CC1C=NC=N1)NCC12CC3CC(CC(C3)C1)C2` (stereo partly specified), the Potency entry in test [1] and in test [5] was “inactive” throughout.
Consider `CCn1c2ccccc2c2cc(CNC)ccc21`, for which the Potency in test [1] was 9.52 µM (active); in test [5], 23 µM (active); in test [6], 23 µM (active).
For `COc1ccc(C[C@H](N)C(=O)N[C@H]2[C@@H](O)[C@H](n3cnc4c(N(C)C)ncnc43)O[C@@H]2CO)cc1`, in test [1], the Potency result was “inactive”. Also, the Potency in test [5] was 0.409 µM (active); in test [6], 0.258 µM (active).
The like results for `O=c1ccn([C@@H]2O[C@H](CO)[C@@H](O)[C@H]2O)c(=O)[nH]1` were, in that order, “inactive”, “inactive” and “inactive”.

The record behind these values is PubChem BioAssay (NCATS).
